# “And” between values parts separate entries of the source, which are not always exact repeats. Identical values can stand only once. Like-named read-outs stand apart in the source and are kept apart here.
# What was measured:
# Conditions in all cases: concentration: 1 μM, replicates: in singlicate, n = 1
# FLT3-autoinhibited = tested on: FLT3-autoinhibited
# FLT3 = tested on: FLT3
# FLT4 = tested on: FLT4
# FRK = tested on: FRK
# FYN = tested on: FYN
# GAK = tested on: GAK
# GCN2(Kin.Dom.2,S808G) = tested on: T1, GCN2(Kin.Dom.2,S808G)
# T1 construct: gene EIF2AK4
# GRK1 = tested on: GRK1
# GRK2 = tested on: T2, GRK2
# T2 construct: gene ADRBK1
# GRK3 = tested on: T3, GRK3
# T3 construct: gene ADRBK2
# 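Further: KINOMEscan kinase panel screen.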
compound,measurement,setting,value
COc1ccc(S(=O)(=O)NC2CCN(c3cc(C)nc(Nc4cccc(C#N)c4)n3)CC2)cc1.O=C(O)C(F)(F)F [GSK1653539],%Inh,FLT3-autoinhibited,0%
same,%Inh,FLT3,0%
same,%Inh,FLT4,2%
same,%Inh,FRK,0%
same,%Inh,FYN,0%
same,%Inh,GAK,0%
same,%Inh,"GCN2(Kin.Dom.2,S808G)",0%
same,%Inh,GRK1,0%
same,%Inh,GRK2,0%
same,%Inh,GRK3,0%
COc1ccc(Nc2ncc(C#N)c(Nc3ccccc3C(N)=O)n2)cc1N1CCN(C)CC1.Cl [GSK1558669],%Inh,FLT3-autoinhibited,99.9%
same,%Inh,FLT3,99.8%
same,%Inh,FLT4,100%
same,%Inh,FRK,83%
same,%Inh,FYN,96.8%
same,%Inh,GAK,98.1%
same,%Inh,"GCN2(Kin.Dom.2,S808G)",100%
same,%Inh,GRK1,55%
same,%Inh,GRK2,35%
same,%Inh,GRK3,0%
CCc1nc(-c2cccc(C)c2)c(-c2ccnc(NCc3ccccc3)c2)s1,%Inh,FLT3-autoinhibited,18%
same,%Inh,FLT3,0%
same,%Inh,FLT4,0%
same,%Inh,FRK,0%
same,%Inh,FYN,0%
same,%Inh,GAK,11%
same,%Inh,"GCN2(Kin.Dom.2,S808G)",11%
same,%Inh,GRK1,9%
same,%Inh,GRK2,0%
same,%Inh,GRK3,6%
c1ccc(-c2n[nH]cc2-c2ccnc3ccccc23)nc1 [GW271431],%Inh,FLT3-autoinhibited,5%
same,%Inh,FLT3,3%
same,%Inh,FLT4,25%
same,%Inh,FRK,10%
same,%Inh,FYN,43%
same,%Inh,GAK,79%
same,%Inh,"GCN2(Kin.Dom.2,S808G)",3%
same,%Inh,GRK1,0%
same,%Inh,GRK2,0%
same,%Inh,GRK3,34%
CNc1ncnc2[nH]ncc12 [SKF-18355],%Inh,FLT3-autoinhibited,0%
same,%Inh,FLT3,0%
same,%Inh,FLT4,0%
same,%Inh,FRK,0%
same,%Inh,FYN,0%
same,%Inh,GAK,0%
same,%Inh,"GCN2(Kin.Dom.2,S808G)",0%
same,%Inh,GRK1,29%
same,%Inh,GRK2,0%
same,%Inh,GRK3,0%
c1ccc(-c2cc(-c3c[nH]nc3-c3ccccn3)ccn2)cc1 [GW576604],%Inh,FLT3-autoinhibited,0%
same,%Inh,FLT3,0%
same,%Inh,FLT4,0%
same,%Inh,FRK,0%
same,%Inh,FYN,20%
same,%Inh,GAK,78%
same,%Inh,"GCN2(Kin.Dom.2,S808G)",1%
same,%Inh,GRK1,0%
same,%Inh,GRK2,0%
same,%Inh,GRK3,17%
O=C(Nc1n[nH]c2cc(-c3cccc(F)c3)ccc12)C1CC1 [SB-735464],%Inh,FLT3-autoinhibited,0%
same,%Inh,FLT3,21%
same,%Inh,FLT4,0%
same,%Inh,FRK,6%
same,%Inh,FYN,0%
same,%Inh,GAK,9%
same,%Inh,"GCN2(Kin.Dom.2,S808G)",0%
same,%Inh,GRK1,14%
same,%Inh,GRK2,0%
same,%Inh,GRK3,12%
O=c1cc(N2CCOCC2)nc2n(Cc3cccc(Cl)c3Cl)c(C3CC3)nn12 [GSK2358994],%Inh,FLT3-autoinhibited,0%
same,%Inh,FLT3,10%
same,%Inh,FLT4,10%
same,%Inh,FRK,0%
same,%Inh,FYN,6%
same,%Inh,GAK,11%
same,%Inh,"GCN2(Kin.Dom.2,S808G)",0%
same,%Inh,GRK1,0%
same,%Inh,GRK2,0%
same,%Inh,GRK3,0%
Cl.Oc1cccc(Nc2ccnc3cc(-c4ccncc4)ccc23)c1 [GW494601],%Inh,FLT3-autoinhibited,3%
same,%Inh,FLT3,28%
same,%Inh,FLT4,97.4%
same,%Inh,FRK,97.6%
same,%Inh,FYN,95.7%
same,%Inh,GAK,76%
same,%Inh,"GCN2(Kin.Dom.2,S808G)",0%
same,%Inh,GRK1,0%
same,%Inh,GRK2,0%
same,%Inh,GRK3,36%
COCCNC(=O)c1ccc(-c2cc(C(=O)NC3CC3)cc(F)c2C)cc1 [GW868318],%Inh,FLT3-autoinhibited,0%
same,%Inh,FLT3,15%
same,%Inh,FLT4,5%
same,%Inh,FRK,32%
same,%Inh,FYN,2%
same,%Inh,GAK,0%
same,%Inh,"GCN2(Kin.Dom.2,S808G)",12%
same,%Inh,GRK1,32%
same,%Inh,GRK2,0%
same,%Inh,GRK3,18%
N#Cc1c(N2CCOCC2)sc(-c2ccn[nH]2)c1-c1ccc(Cl)cc1,%Inh,FLT3-autoinhibited,12%
same,%Inh,FLT3,0%
same,%Inh,FLT4,0%
same,%Inh,FRK,0%
same,%Inh,FYN,0%
same,%Inh,GAK,0%
same,%Inh,"GCN2(Kin.Dom.2,S808G)",0%
same,%Inh,GRK1,15%
same,%Inh,GRK2,0%
same,%Inh,GRK3,25%
O=C1Cc2cc(Nc3nc(NCc4cccc(S(=O)(=O)C(F)(F)F)c4)ncc3C(F)(F)F)ccc2N1,%Inh,FLT3-autoinhibited,0%
same,%Inh,FLT3,0%
same,%Inh,FLT4,0%
same,%Inh,FRK,0%
same,%Inh,FYN,0%
same,%Inh,GAK,8%
same,%Inh,"GCN2(Kin.Dom.2,S808G)",28%
same,%Inh,GRK1,0%
same,%Inh,GRK2,30%
same,%Inh,GRK3,22%
Cn1ccc2ncnc(Oc3ccc(NC(=O)Nc4ccncc4)c(Cl)c3)c21,%Inh,FLT3-autoinhibited,0%
same,%Inh,FLT3,0%
same,%Inh,FLT4,0%
same,%Inh,FRK,0%
same,%Inh,FYN,0%
same,%Inh,GAK,0%
same,%Inh,"GCN2(Kin.Dom.2,S808G)",11%
same,%Inh,GRK1,7%
same,%Inh,GRK2,0%
same,%Inh,GRK3,0%
C[C@@H](Oc1cc(-n2cnc3ccc(NC(=O)NC(C)(C)C)cc32)sc1C(N)=O)c1ccccc1Cl [GSK346294],%Inh,FLT3-autoinhibited,0%
same,%Inh,FLT3,0%
same,%Inh,FLT4,1%
same,%Inh,FRK,10%
same,%Inh,FYN,6%
same,%Inh,GAK,0%
same,%Inh,"GCN2(Kin.Dom.2,S808G)",0%
same,%Inh,GRK1,0%
same,%Inh,GRK2,0%
same,%Inh,GRK3,34%
CC(C)(C)n1cnc2c(N)ncnc21 [SKF-97359],%Inh,FLT3-autoinhibited,0%
same,%Inh,FLT3,19%
same,%Inh,FLT4,0%
same,%Inh,FRK,0%
same,%Inh,FYN,0%
same,%Inh,GAK,0%
same,%Inh,"GCN2(Kin.Dom.2,S808G)",29%
same,%Inh,GRK1,0%
same,%Inh,GRK2,39%
same,%Inh,GRK3,24%
O=c1cc(N2CCOCC2)nc2n(Cc3cccc4ccccc34)ccn12 [GSK2333389],%Inh,FLT3-autoinhibited,3%
same,%Inh,FLT3,10%
same,%Inh,FLT4,8%
same,%Inh,FRK,0%
same,%Inh,FYN,0%
same,%Inh,GAK,1%
same,%Inh,"GCN2(Kin.Dom.2,S808G)",1%
same,%Inh,GRK1,13%
same,%Inh,GRK2,0%
same,%Inh,GRK3,0%
Cc1nnc(-c2ccc3occ(-c4ccc(C(C)O)cc4)c3c2)o1 (centres unmarked),%Inh,FLT3-autoinhibited,4%
same,%Inh,FLT3,0%
same,%Inh,FLT4,6%
same,%Inh,FRK,10%
same,%Inh,FYN,15%
same,%Inh,GAK,0%
same,%Inh,"GCN2(Kin.Dom.2,S808G)",23%
same,%Inh,GRK1,0%
same,%Inh,GRK2,0%
same,%Inh,GRK3,12%
Cl.Cl.Cl.Fc1ccc(-c2ncn(C3CCNCC3)c2-c2ccnc(Nc3ccccc3)n2)cc1 [SB-238039],%Inh,FLT3-autoinhibited; 1 µM,0% and 18%
same,%Inh,FLT3; 1 µM,4% and 26%
same,%Inh,FLT4; 1 µM,15% and 9%
same,%Inh,FRK; 1 µM,0% and 35%
same,%Inh,FYN; 1 µM,0% and 1%
same,%Inh,GAK; 1 µM,84% and 74%
same,%Inh,"GCN2(Kin.Dom.2,S808G); 1 µM",0% and 27%
same,%Inh,GRK1; 1 µM,32% and 25%
same,%Inh,GRK2; 1 µM,0% and 16%
same,%Inh,GRK3; 1 µM,32% and 0%
CC(C)(CN)c1nc(-c2ccc(Cl)c(O)c2)c(-c2ccncc2)[nH]1.O=C(O)C(F)(F)F [SB-477794],%Inh,FLT3; 1 µM,0% and 29%
same,%Inh,FLT4; 1 µM,78% and 74%
same,%Inh,FRK; 1 µM,99.5% and 99.1%
same,%Inh,FYN; 1 µM,97.3% and 96.8%
same,%Inh,GAK; 1 µM,71% and 56%
same,%Inh,"GCN2(Kin.Dom.2,S808G); 1 µM",14% and 0%
same,%Inh,GRK2; 1 µM,0% and 26%
same,%Inh,GRK3; 1 µM,65% and 0%

# — PMC5540273 (PLoS ONE, 2017)
